Bioassay records (PubChem BioAssay)
BAZ2B inh: blocks human BAZ2B. AID 504333. Potency, µM (series often up to 114 µM), inactives show at the top dose activity change, negative = inhibition, hits mostly inhibitors. AlphaScreen BAZ2B-H3K14Ac peptide displacement. Q9UIF8. 360,000 tested, 4.4% active; note: potency is the fitted concentration of half-maximal effect; % is set by controls: 0 for no effect and ±100 for the full control effect; nearly all actives have a fitted effect of over 60% in size
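BAZ2B (50 nM) with biotin-H3(5-23)K14Ac peptide (50 nM) in PBS pH 7.4, 0.01% Tween-20, preformed 30 min, then compound 30 min at room temperature; top concentration 110uM. AlphaScreen streptavidin donor/nickel chelate acceptor beads (10 ug/mL final), 20 min dark, signal read.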
G9a inh: inhibitors of human histone lysine methyltransferase G9a; Q96KQ7; G9a H3K9 monomethylation, AlphaScreen, 2 h; Potency, µM (titrated, usually from 102 µM), without a hit: at the highest dose activity, negative = inhibition, hits mostly inhibitors; 350,000 tested, 8.8% active; AID 504332; note: potency is the fitted concentration of half-maximal effect; % is set by controls: 0 for no effect and ±100 for the full control effect; nearly all actives have a fitted effect of over 75% in size
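AlphaScreen read-out: biotin-H3K9 peptide (500 nM) methylation by 20 nM enzyme with 20 uM SAM, 2 h at room temperature after 15 min compound preincubation; anti-monomethyl H3K9 antibody plus donor/acceptor beads, 10 min dark.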
PLK1 PBD inh: PLK1 (human) polo-box domain binding inhibition. P53350. Plk1 PBD binding of FITC phosphopeptide, fluorescence polarization. Potency, µM, for the others: max response, negative = inhibition, most hits filed as inhibitors. 360,000 tested, 2.8% active. AID 720504; note: potency is the fitted concentration of half-maximal effect; series mostly up to about 57 µM; % is set by controls: 0 for no effect and ±100 for the full control effect; nearly all actives have a fitted effect of over 65% in size
PI5P4K alpha inh: blocks human PI5P4K alpha kinase activity; 330,000 tested, 1.2% active; max response, %; AID 652105; PI5P4Kalpha enzyme, ADP-Glo luminescence, 60 min; active compounds read low; P48426; active = max response of -50% or lower; inconclusive = between -30% and -50%; inactive = -30% or higher; note: value at the top dose of about 77 µM; % is set by controls: 0 for no effect and ±100 for the full control effect
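Controls without substrate or without enzyme flank wells where PI5P4Kalpha converts substrate using 5 microM ATP (final). Incubation lasts 60 minutes at room temperature; ADP formed is read by ADP-Glo luminescence.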
JMJD2A Tudor: inhibitors of human JMJD2A Tudor domain. 390,000 tested, 4.4% active. AlphaScreen JMJD2A-Tudor / H3K4me3 peptide binding. Potency, µM (series often up to 114 µM), for inactives: top-dose activity change, negative = inhibition, hits mostly inhibitors. O75164; note: potency is the fitted concentration of half-maximal effect; % is set by controls: 0 for no effect and ±100 for the full control effect; nearly all actives have a fitted effect of over 50% in size
HP1b chromo inh: HP1-beta chromodomain-methylated histone interaction inhibition. P83916. AlphaScreen HP1-beta / biotin-H3K9me3 peptide binding. Potency, µM (highest dose often 114 µM), for inactives: at the top dose activity change, negative = inhibition, usual class: inhibitors. 390,000 tested, 0.56% active. AID 540317; note: potency is the fitted concentration of half-maximal effect; nearly all actives have a fitted effect of over 70% in size
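AlphaScreen: HP1-beta (50 nM) preformed 30 min with biotin-H3(1-18)K9me3 peptide (50 nM) in PBS pH 7.4, 0.01% Tween-20. Compound added for 30 min at RT, then streptavidin donor/nickel chelate acceptor beads (10 ug/mL) for 30 min.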
* hit, by the source's call; u = inconclusive; x = not tested or not shown; [ ] = remark or other dose. Shown are actives, neighbours in structure and some others; about 12% of the full set was active somewhere. Unless noted, calls come from the whole dose curve; as a rule, active = well fitted curve in the direction sought with a large enough effect; inconclusive = small, poorly fitted or top-dose-only effect, or another doubt; inactive = no such curve, though single readings can be large; an effect the other way counts as inactive or inconclusive.

SMILES	BAZ2B inh	G9a inh	PLK1 PBD inh	PI5P4K alpha inh	JMJD2A Tudor	HP1b chromo inh
C[C@@]12C(=O)N(CCc3c[nH]c4ccccc34)CC(=O)N1[C@H]1c3ccccc3OC[C@@H]1[C@@H]2c1ccccc1	-28%	0%[0.501 µM]	2%	-3	-35%	22%
OC(COc1ccccc1)CN1CCN(C(c2ccccc2)c2ccccc2)CC1 (stereo not drawn)	u	11%	-13%	-1	-33%	9%
Cc1ccc(-c2nn(-c3ccccc3)cc2CN(Cc2ccccc2)C(=O)c2ccco2)o1	32µM*	32µM*	-30%	-2	56µM*	-37%
FC(F)(F)c1ccccc1/C=N/n1c(C2CCCCC2)n[nH]c1=S	-36%	8.9µM*	27µM*	-1	u	-11%
Cc1ccc(C(=O)N2NC(c3ccccc3F)C3C(=O)N(c4cccc(C)c4)C(=O)C32)cc1 (stereo not drawn)	-30%	u	-13%	3	-16%	39%
CSc1ccc(CN2CCN(C(=O)c3ccncc3)CC2)cc1	-13%	-3%	-18%	0	-6%	-1%
CCN(C(=O)COC(=O)CCS(=O)(=O)c1ccc(C)cc1)C1CCS(=O)(=O)C1 (stereo not drawn)	-9%	24%	-6%	-3	1%	21%
O=C(O)[C@H](Cc1ccccc1)N1C(=O)c2c(Cl)c(Cl)c(Cl)c(Cl)c2C1=O	-11%	x	27µM*	-7	-28%	5%
Cc1csc2nc(-c3cccc(NC(=O)C(C)C)c3)cn12	-10%	-5%[59 µM]	x	x	-27%	20%[57 µM]
O=C(CSc1cn[nH]n1)Nc1nc2ccccc2s1	-1%	40µM*	-3%	-6	-13%	34%
O=C(/C=C/c1ccc(Br)o1)NCc1ccccc1	u	x	u	-9	u	12%
COc1ccc(S(=O)(=O)Nc2ccc(O)c(Sc3ncn[nH]3)c2)cc1	-7%	13µM*	-10%	x	-15%	-1%
COc1cccc(NC(=O)CN2C(=O)C3(SCC(=O)N3c3cc(C)cc(C)c3)c3ccccc32)c1 (stereo not drawn)	1%[57.1 µM]	-8%[59 µM]	x	x	-20%	9%
CCC(=O)Nc1nnc(-c2ccccn2)o1	28µM*	4.5µM*	-1%	-1	5.6µM*	5%
Cc1nnc(SCC(=O)Nc2ccc3c(c2)OCCO3)n1CC1CCCO1 (stereo not drawn)	4%	22%[59 µM]	-22%	1	-2%	54%
CCOC(=O)c1c(NC(=O)c2cccs2)sc(C)c1CC	222%	230%	-2%	x	79%	183%
CCc1ccc2nc(N3C(=O)C(O)=C(C(=O)c4ccco4)C3c3cccs3)sc2c1 (stereo not drawn)	50µM*	u	17µM*	-59*	u	u
COc1cc(C(=O)Nc2ccc(N3CCOCC3)cc2)ccc1OCc1c(C)noc1C	-5%	50µM*	-1%	1	-21%	27%
CC(C)(C)NC(=O)NC(=O)COC(=O)COc1ccc(Cl)cc1Cl	5%	4%	12µM*	-14	-29%	1%
COC(=O)c1ccc(Cl)cc1NC(=O)N1CC2CCCN2c2ccccc21 (stereo not drawn)	u	8.9µM*	x	x	u	3%
CCOC(=O)c1c(N)sc(C(N)=O)c1C	-5%	u	u	-4	5%	u
O=C1C(=O)c2c(C(=O)c3ccccc3)coc2-c2ccccc21	u	45µM*	u	-9	-29%	-18%
COc1cc(NC(=O)c2ccc(-c3cnn(C)c3)c3ccoc23)cc(OC)c1OC	x	x	-11%	5	x	x
COc1ccc(N2C(=O)CSC2c2ccccc2[N+](=O)[O-])cc1 (stereo not drawn)	-28%	50µM*	-23%	12	-23%	7%
COC(=O)/C=C/c1cc(O)ccc1O	x	2.8µM*	x	x	x	x
SMILES	BAZ2B inh	G9a inh	PLK1 PBD inh	PI5P4K alpha inh	JMJD2A Tudor	HP1b chromo inh
Cc1ccccc1C(=O)OC1OC(=O)C(Cl)=C1Nc1ccc(C(=O)O)cc1 (stereo not drawn)	1%	u	3.8µM*	-29	14µM*	u
COc1cc(OC)c(OC)cc1CN1CCCC(C(=O)c2ccccc2SC)C1 (stereo not drawn)	-12%	x	24µM*	-2	u	-24%
CC1CCc2c(sc(NC(=O)/C=C/c3cccs3)c2C(=O)O)C1 (stereo not drawn)	u	u	-29%	u	-35%	-3%
Cc1c(C(=O)Nc2ccc(Nc3ccccc3)cc2)cccc1[N+](=O)[O-]	u	40µM*	-8%	-6	u	-21%
Cc1[nH]c2ccccc2c1Cc1n[nH]c(=S)o1	-12%	8.9µM*	u	-7	79µM*	10%
CCC(C)NCCCCOc1cc(C)cc(C(C)C)c1 (stereo not drawn)	u	11µM*	-20%	2	8.9µM*	u
CSc1ccccc1C(=O)N1CCc2ccc(NC(=O)c3ccccn3)cc2C1	x	x	-7%	-3	x	x
CN(C)c1ccc(NC(=O)c2cccc(N3C(=O)C4C5C=CC(C5)C4C3=O)c2)cc1 (stereo not drawn)	-34%	10µM*	-7%	x	-25%	-20%
CCC(C(=O)Nc1cccc(Cl)c1C)n1nc(C)c2sc3ccccc3c2c1=O (stereo not drawn)	-8%	-8%[59 µM]	x	x	-18%	19%
CC1CC(C)CN(CC(=O)Nc2ccc3c(c2)OCCO3)C1 (stereo not drawn)	79µM*	-43%[12.7 µM]	-13%	1	0.89µM*	u
CC(C)(C)C1CCc2c(C(=O)NNC(=O)/C=C/C(=O)O)csc2C1 (stereo not drawn)	1%	-21%[59 µM]	-13%	-69*	-8%[57.1 µM]	49%
Cc1cc(NC(=O)CCC(=O)N(Cc2ccco2)C2(C(=O)NC3CCCC3)CCCCC2)no1	2%	-4%	-21%	-4	89µM*	-8%
CCN1CCN(Cc2nc3cc(NC(=O)c4ccccc4[N+](=O)[O-])ccc3n2CC)CC1	-15%	-8%[59 µM]	x	x	-1%	26%
Cc1c(NCc2ccncc2)cccc1C(=O)O	6%	u	-13%	2	-24%	52%
S=c1[nH]nc(-c2ccc3c(c2)OCO3)n1-c1ccccc1	-3%	1.6µM*	-16%	-18	5µM*	-14%
CCOc1ccc(-c2nc(S(=O)(=O)c3ccccc3)c(N3CCC(C(N)=O)CC3)o2)cc1	u	x	-11%	-29	71µM*	u
Cc1ccc(NC(=O)Cn2c([N+](=O)[O-])cnc2C)cc1	-2%	x	-10%	0	-11%	11%
CCCN(CCC(=O)Nc1cc(OC)cc(OC)c1)CC1CC1	u	45µM*	-1%	9	-34%	10%
COC(=O)c1cn(C)c2ccc(S(=O)(=O)N3CCCC3)cc2c1=O	u	50µM*	-6%	x	-16%	6%
O=C(C1=C(O)C(=O)N(CCOCCO)C1c1cccc([N+](=O)[O-])c1)c1cccs1 (stereo not drawn)	-11%	x	2%	4	-6%	17%
O=C(Nc1ccc2oc(-c3cc(Br)ccc3Cl)nc2c1)c1cc2ccccc2o1	79µM*	u	x	x	-27%	38%
O=S(=O)(c1ccc(Cl)c(NC(=S)Nc2cccc(O)c2)c1)N1CCOCC1	-7%	u	-13%	-1	-13%	9%
Cc1cc(OCC(=O)N2CCCCCC2)ccc1[N+](=O)[O-]	-5%	1%[59 µM]	-3%	1	-9%	21%
